Calls of active or inactive are those of the source.

The values that follow come from PubChem BioAssay.

Test [1] deals with Albumin (Bos taurus) (UniProt P02769). Put plainly: bovine serum albumin binders on microarray, profiling panel, artefact control for SMM control protein annotation, biochemical, small-molecule microarray, Alexa647 label, 635/667 nm fluorescence (AID 1118).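 Further: score merges 667 nm emission intensity and signal-to-noise per printed compound spot.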 Conditions: BSA-A647 binding, fluorescence 635 nm, higher = more signal.
The nature of test [2]: small-molecule microarray binders of probe aXIP, primary screen, biochemical, NeuroSMM set, 635/667 nm fluorescence (AID 1119).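 Further: probe is the protein aXip251-270 applied at 1 µg/mL to compound-printed slides; binding of probe to printed compounds measured as 667 nm fluorescence plus signal to noise.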 Conditions: higher = more signal, called active from +8 up or from −8 down.
Test [3] in a line: small-molecule binders of probe aNOTCH3, primary screen, biochemical, small-molecule microarray, 635/667 nm fluorescence (AID 1120).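 Further: probe is a biotin-tagged antibody raised against NOTCH3 rather than NOTCH3 protein; score merges spot fluorescence near 667 nm with spot signal to noise.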 The conditions noted are these: higher = more signal.
Test [4] can be described thus: small-molecule binders of probe aNOTCH2, primary screen, biochemical, small-molecule microarray, 635/667 nm fluorescence (AID 1121).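 Further: score merges feature fluorescence read at 667 nm with its signal to noise.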 Conditions: higher = more signal.
Test [5] has as its target Carbonic anhydrase 2 (Homo sapiens) (UniProt P00918). Put plainly: CAII small-molecule binders, profiling panel, biochemical, small-molecule microarray, Alexa647-labelled CAII (AID 1122). Conditions: CAII-A647 binding fluorescence, higher = more signal.
The nature of test [6]: COS7 lysate on small-molecule microarray, probe aHis, 635 nm (AID 1123).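 Further: z-score combines 667nm fluorescence intensity with signal-to-noise per printed compound spot.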 The conditions noted are these: COS7 cell lysate, fluorescence, higher = more signal.
Test [7] is described as follows: compound binding in COS7 lysate, probe aLAP1, primary screen, cell lysate, small-molecule microarray (AID 1124).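 Further: lysate comes from COS7 cells expressing LAP1 and is applied at 0.3 µg/mL; score merges spot fluorescence near 667 nm with signal-to-noise over triplicate slides.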 The conditions noted are these: probe aLAP1, fluorescence, higher = more signal.
For test [8], the system named is Sam68 (KHDRBS1). Put plainly: Sam68 small-molecule binders, primary screen, biochemical, small-molecule microarray, 635 nm fluorescence (AID 1125).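 Further: score merges 667 nm channel intensity with signal to noise over triplicate slides.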 Conditions: small-molecule microarray binding, higher = more signal.
Test [9] has as its system Chordin-like protein 2 (CHRDL2). Put plainly: CHRDL2 small-molecule binders, primary screen, biochemical, small-molecule microarray, 635 nm fluorescence (AID 1126).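 Further: printed compound slides probed with Chrdl2 protein at 4 µg/mL for 1 h at 4 C; score merges 667 nm emission intensity with signal to noise over three replicate slides.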 The conditions noted are these: small-molecule microarray binding, fluorescence 635 nm; higher = more signal.
Test [10] concerns the target Concanavalin-A (Canavalia ensiformis) (UniProt P02866). Put plainly: ConA small-molecule binders, primary screen, artefact control for SMM control protein annotation, biochemical, small-molecule microarray, Alexa647 label, 635 nm (AID 1127).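 Further: z combines 667 nm emission intensity with signal-to-noise across three replicate slides.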 Conditions: ConA-A647 binding fluorescence, higher = more signal.
Test [11] in a line: anti-His antibody binders, primary screen, artefact control for SMM control protein annotation, biochemical, small-molecule microarray, 635 nm fluorescence (AID 1128).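 Further: score merges feature fluorescence with signal-to-noise for each printed compound spot.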 The conditions noted are these: anti-His Alexa647 antibody binding, higher = more signal.
Test [12] deals with Human papillomavirus type 1a E7 protein (residues 1-88). Put plainly: HPV1a E7 small-molecule binders, primary screen, biochemical, small-molecule microarray, residues 1-88, 635 nm (AID 1129). The conditions noted are these: small-molecule microarray binding, fluorescence 635 nm; higher = more signal.
Test [13] has as its target Focal adhesion kinase 1 (Homo sapiens) (UniProt Q05397). Put plainly: small-molecule microarray binders of FAK, primary screen, biochemical, 635/667 nm fluorescence, BSA, DTT (AID 1130).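 Further: composite of spot emission at 667 nm and signal to noise over triplicate slides.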 Conditions: PTK2 binding, 635 nm fluorescence, higher = more signal.
For test [14], the system named is Fibrinogen (Alexa647-labelled). Put plainly: fibrinogen binders on compound microarrays, profiling panel, artefact control for SMM control-protein annotation, biochemical, small-molecule microarray, 635/667 nm fluorescence (AID 1131).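 Further: z-score merges 667 nm fluorescence with per-spot signal-to-noise over triplicate slides.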 Conditions: fibrinogen-A647 binding fluorescence, higher = more signal.
Test [15] has as its target Follistatin (Homo sapiens) (UniProt P19883). Put plainly: follistatin binders on small-molecule microarrays, primary screen, biochemical, small-molecule microarray, 635/667 nm fluorescence (AID 1132). The conditions noted are these: FST binding, 635 nm fluorescence, higher = more signal.
For test [16], the target named is Fibroblast growth factor 2 (Homo sapiens) (UniProt P09038). Put plainly: FGF2 binders on small-molecule microarrays, primary screen, biochemical, small-molecule microarray, 635/667 nm fluorescence (AID 1133). Conditions: small-molecule microarray binding, FGF2, fluorescence 635/667; higher = more signal.
Test [17] can be described thus: mitochondrial membrane potential change in A549 cells, profiling panel, cell-based, JC-1 fluorescence, basal, 24 h, 100 nL (AID 1138).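 Further: A549 lung adenocarcinoma cells under basal conditions with no added stimulus; test concentration not given here.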 The conditions noted are these: higher = more signal.
The test system of test [18] is Lefty1. Put plainly: Lefty1 binders on small-molecule microarrays, primary screen, biochemical, small-molecule microarray, 635/667 nm fluorescence (AID 1139). Conditions: small-molecule microarray binding, fluorescence 635/667; higher = more signal.
Test [19] deals with wheat germ agglutinin (Triticum aestivum), Alexa647-labelled. Put plainly: wheat germ agglutinin binders on compound microarrays, profiling panel, artefact control for SMM control-protein annotation, biochemical, small-molecule microarray, 635/667 nm fluorescence (AID 1140).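 Further: score merges 667 nm feature emission with signal to noise over triplicate slides.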 The conditions noted are these: WGA-A647 binding, 635 nm fluorescence, higher = more signal.
Test [20] has as its target Luciferin 4-monooxygenase (Photinus pyralis) (UniProt P08659). Put plainly: firefly luciferase enzyme inhibitors, primary screen, biochemical, luminescence, purified enzyme, 2006 set (AID 1141).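 Further: cell-free assay with purified firefly luciferase at 100 ng per well in PBS; test concentration not given here.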 The conditions noted are these: SteadyGlo luminescence, 30 min, higher = more signal, called active from +8 up or from −8 down.

Chain of Follistatin (Homo sapiens) (P19883 whole entry, looked up): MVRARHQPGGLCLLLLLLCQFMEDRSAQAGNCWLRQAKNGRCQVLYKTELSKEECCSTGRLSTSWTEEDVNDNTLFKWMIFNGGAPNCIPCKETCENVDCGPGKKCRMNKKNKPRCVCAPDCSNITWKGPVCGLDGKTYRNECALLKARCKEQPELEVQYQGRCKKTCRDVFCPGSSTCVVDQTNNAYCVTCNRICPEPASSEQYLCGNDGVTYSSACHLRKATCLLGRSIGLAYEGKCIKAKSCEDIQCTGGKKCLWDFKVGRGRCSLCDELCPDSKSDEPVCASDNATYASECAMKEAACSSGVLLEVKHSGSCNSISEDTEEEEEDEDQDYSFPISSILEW
Chain of Concanavalin-A (Canavalia ensiformis) (P02866 whole entry, looked up): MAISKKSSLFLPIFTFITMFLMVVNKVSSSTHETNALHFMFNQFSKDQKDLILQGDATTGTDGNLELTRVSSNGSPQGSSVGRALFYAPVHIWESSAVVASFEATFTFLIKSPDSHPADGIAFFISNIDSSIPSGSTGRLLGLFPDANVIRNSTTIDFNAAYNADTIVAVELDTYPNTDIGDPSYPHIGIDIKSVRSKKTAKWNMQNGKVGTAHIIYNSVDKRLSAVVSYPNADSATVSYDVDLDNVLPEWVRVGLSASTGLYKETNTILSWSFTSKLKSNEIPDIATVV
Chain of Luciferin 4-monooxygenase (Photinus pyralis) (P08659 whole entry, looked up): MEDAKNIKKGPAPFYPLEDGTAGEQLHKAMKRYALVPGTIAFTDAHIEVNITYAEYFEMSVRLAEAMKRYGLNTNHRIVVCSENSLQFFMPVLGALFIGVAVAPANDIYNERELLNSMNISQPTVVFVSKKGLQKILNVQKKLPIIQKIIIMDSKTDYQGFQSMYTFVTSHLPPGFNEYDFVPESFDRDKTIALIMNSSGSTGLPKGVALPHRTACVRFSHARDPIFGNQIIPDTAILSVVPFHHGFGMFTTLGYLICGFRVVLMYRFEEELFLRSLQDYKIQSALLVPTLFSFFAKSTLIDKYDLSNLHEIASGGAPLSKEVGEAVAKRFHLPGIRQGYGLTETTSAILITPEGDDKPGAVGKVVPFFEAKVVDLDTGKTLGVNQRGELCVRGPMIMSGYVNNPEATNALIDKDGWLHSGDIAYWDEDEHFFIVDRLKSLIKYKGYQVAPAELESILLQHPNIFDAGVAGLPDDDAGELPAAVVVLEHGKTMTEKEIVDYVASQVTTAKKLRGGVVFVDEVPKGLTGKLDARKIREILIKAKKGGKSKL
Chain of Albumin (Bos taurus) (P02769 whole entry, looked up): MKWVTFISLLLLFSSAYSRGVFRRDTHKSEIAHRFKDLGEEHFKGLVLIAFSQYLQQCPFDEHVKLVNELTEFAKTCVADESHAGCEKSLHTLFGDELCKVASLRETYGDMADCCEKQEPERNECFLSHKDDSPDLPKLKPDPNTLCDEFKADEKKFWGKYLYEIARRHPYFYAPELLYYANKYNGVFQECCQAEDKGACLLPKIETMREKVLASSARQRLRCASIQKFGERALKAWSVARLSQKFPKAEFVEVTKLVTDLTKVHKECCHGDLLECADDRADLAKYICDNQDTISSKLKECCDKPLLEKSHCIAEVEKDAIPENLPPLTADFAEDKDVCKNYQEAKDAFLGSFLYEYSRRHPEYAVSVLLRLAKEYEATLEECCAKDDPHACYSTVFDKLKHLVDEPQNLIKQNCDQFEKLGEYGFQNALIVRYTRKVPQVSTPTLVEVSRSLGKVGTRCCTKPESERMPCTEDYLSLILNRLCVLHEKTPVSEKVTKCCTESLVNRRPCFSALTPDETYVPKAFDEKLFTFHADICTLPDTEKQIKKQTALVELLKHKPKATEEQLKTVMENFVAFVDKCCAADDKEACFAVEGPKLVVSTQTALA
Chain of Focal adhesion kinase 1 (Homo sapiens) (Q05397 whole entry, looked up): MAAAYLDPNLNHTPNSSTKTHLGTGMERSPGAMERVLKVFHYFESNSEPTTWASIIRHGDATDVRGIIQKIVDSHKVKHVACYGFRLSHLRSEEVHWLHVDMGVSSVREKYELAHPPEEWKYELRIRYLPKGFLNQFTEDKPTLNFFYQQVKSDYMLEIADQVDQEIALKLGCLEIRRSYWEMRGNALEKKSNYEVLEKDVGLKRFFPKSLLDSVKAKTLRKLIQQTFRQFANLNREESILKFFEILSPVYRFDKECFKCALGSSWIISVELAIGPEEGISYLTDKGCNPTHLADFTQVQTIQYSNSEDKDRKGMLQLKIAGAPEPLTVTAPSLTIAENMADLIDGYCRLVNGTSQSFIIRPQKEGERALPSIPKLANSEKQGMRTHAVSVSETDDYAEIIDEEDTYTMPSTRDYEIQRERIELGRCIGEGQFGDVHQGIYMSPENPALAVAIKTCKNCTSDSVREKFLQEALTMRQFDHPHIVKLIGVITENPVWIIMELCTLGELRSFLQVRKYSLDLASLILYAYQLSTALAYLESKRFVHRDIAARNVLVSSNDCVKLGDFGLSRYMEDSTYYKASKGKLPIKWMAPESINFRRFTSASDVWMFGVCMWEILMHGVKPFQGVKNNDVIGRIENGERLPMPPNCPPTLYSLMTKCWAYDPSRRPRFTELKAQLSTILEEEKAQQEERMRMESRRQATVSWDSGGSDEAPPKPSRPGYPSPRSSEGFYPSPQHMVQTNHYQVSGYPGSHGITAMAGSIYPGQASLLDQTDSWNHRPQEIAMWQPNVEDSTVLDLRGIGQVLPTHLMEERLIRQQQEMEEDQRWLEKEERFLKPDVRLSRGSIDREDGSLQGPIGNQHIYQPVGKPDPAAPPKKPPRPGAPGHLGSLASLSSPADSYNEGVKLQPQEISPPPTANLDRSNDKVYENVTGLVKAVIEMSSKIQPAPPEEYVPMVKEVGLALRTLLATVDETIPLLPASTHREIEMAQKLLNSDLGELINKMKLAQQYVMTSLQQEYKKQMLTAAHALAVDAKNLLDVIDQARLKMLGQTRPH
Chain of Fibroblast growth factor 2 (Homo sapiens) (P09038 whole entry, looked up): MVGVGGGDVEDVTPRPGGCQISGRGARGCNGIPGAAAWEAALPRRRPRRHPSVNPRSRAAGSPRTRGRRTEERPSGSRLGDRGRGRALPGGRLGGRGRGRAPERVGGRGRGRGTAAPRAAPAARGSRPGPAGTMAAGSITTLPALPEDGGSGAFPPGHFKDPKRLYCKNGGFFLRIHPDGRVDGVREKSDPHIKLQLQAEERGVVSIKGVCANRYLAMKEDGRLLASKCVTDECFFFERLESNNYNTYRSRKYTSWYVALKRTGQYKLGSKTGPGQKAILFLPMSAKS

For the compound `[N-]=[N+]=Nc1ccccc1C[C@]1(C(=O)NCC(O)CO)COC(c2ccc(OCCCO)cc2)=N1` (stereo not given in full), the composite z-score in test [1] is 0.407; in test [3], 0.0339; in [4], -0.0482; in test [5], 0.753; in test [6], 2.09; in test [7], 0.282. In addition, the composite z-score in test [8] was -0.206; in [9] it was -1.21; in test [10], 0.832; in test [11], 1.91; in test [12], 1.23; in test [13] it was 0.352. For the same compound, the composite z-score in [14] was 0.579; in [15] it was -0.0953; in test [16], -0.483; in test [18] it was -0.729; in test [19], 0.14. Besides, the composite Z-score in test [2] was 0.371 (inactive). The figures for the z-score in [17] and in test [20] were 2 and -4.04 (inactive), respectively.

For `COC(=O)[C@@]1(Cc2ccc(OC)cc2)[C@H]2c3cc(C(=O)N(C)C)n(Cc4ccc(OC(F)(F)F)cc4)c3C[C@H]2CN1C(=O)c1ccccc1`, the composite z-score was 0.953 in [1]; 0.11 in test [3]; 0.141 in test [4]; 0.822 in [5]; 1.74 in test [6]; -0.0771 in test [7]. Also, the composite z-score was -0.264 in test [8]; -0.899 in [9]; -0.467 in test [10]; -0.399 in [11]; 0.299 in test [12]; 1.14 in test [13]. The composite z-score in test [14] was 0.808; in test [15], -0.295; in test [16], -0.555; in test [18], -0.878; in test [19], 0.0102. The composite Z-score in test [2] was 0.255 (inactive). The z-score in test [17] was 0.517; in [20], 0.86 (inactive).

As to `C=CCC(OC(C)=O)[C@@H]1[C@@H](N(Cc2cc3ccccc3o2)C(=O)Cc2ccc(F)cc2)c2cc(OCCCO)ccc2N1C(=O)Cc1ccc2ccccc2c1` (stereo not given in full), the composite z-score was 0.533 in [1]; -0.0311 in [3]; -0.104 in test [4]; -0.208 in test [5]; 0.615 in test [6]; -0.0657 in test [7]. The composite z-score is -0.39 in test [8]; -0.21 in [9]; 0.296 in [10]; -0.748 in [11]; -0.682 in test [12]; -0.308 in test [13]. Moreover, the composite z-score in test [14] is 0.397; in test [15] it was 0.0648; in [16], -0.408; in test [18] it was -0.0725; in test [19], -0.286. In addition, the composite Z-score in test [2] was 0.242 (inactive). The z-score is 1.75 in test [17] and -0.826 (inactive) in test [20].

As for `C=CCN1C(=O)[C@]2(CCC(=O)OC(C)(C)C)N=C(c3ccc(OCCCO)cc3)O[C@@H]2c2ccccc21`, the composite z-score in [1] is -0.361; in [3], 0.185; in test [4], -0.118; in [5] it was 0.256; in test [6], 1.38; in test [7], 0.023. Further, the composite z-score was determined as 0.587 in [8]; 0.281 in [9]; 1.14 in test [10]; 2.42 in test [11]; 0.944 in [12]; 0.469 in test [13]. Also, the composite z-score in [14] was 0.317; in [15], 1.19; in test [16] it was -0.132; in test [18], 0.467; in [19], 0.27. Further, the composite Z-score in test [2] was -0.014 (inactive). Also, the z-score in test [17] is 0.859; in test [20], -5.66 (inactive).

In the case of `C=C(COC)/C(=C/C[C@H](OC(=O)c1ccncc1)c1ccc(CO)o1)c1cnc2ccccc2c1`, the composite z-score in test [1] is -0.0377; in test [3], 0.0282; in test [4], -0.123; in [5], 0.915; in test [6] it was 1.04; in test [7] it was 1.12. Besides, the composite z-score in [8] worked out at 1.27; in [9], 0.766; in [10] it was 1.08; in test [11] it was 0.283; in test [12], 1.15; in test [13], 0.382. For the same compound, the composite z-score in test [14] amounted to 0.271; in test [15], 1.25; in test [16], 0.222; in test [18], 1.57; in test [19], 0.734. Besides, the composite Z-score in test [2] was 0.99 (inactive). Also, the z-score in test [17] was 0.818; in test [20] it was -1.72 (inactive).

For `O=C1N(Cc2ccccc2)c2ccccc2C[C@]12N=C(c1ccc(OCCCO)cc1)O[C@@H]2c1ccccc1`, the composite z-score in test [1] was 0.185; in test [3], 0.0203; in [4], -0.161; in test [5], 0.529; in test [6], 1.86; in test [7] it was 0.274. In addition, the composite z-score in [8] amounted to 0.48; in test [9], 0.441; in test [10] it was 1.02; in test [11] it was 1.1; in [12], 1.03; in test [13], 1.7. In addition, the composite z-score in test [14] was found to be 0.529; in [15], 1.1; in [16], 1.36; in [18], 0.492; in [19] it was 0.186. For the same compound, in test [2], the composite Z-score is 0.109 (inactive). Moreover, the z-score in test [17] was -0.911; in [20], -1.74 (inactive).
